Experimental data taken from article PMC5540273 (PLoS ONE, 2017).

tested on: FRK; details: concentration: 1 μM, replicates: in singlicate; n = 1
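Further: KINOMEscan kinase panel screen.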

SMILES | %Inh [%]
O=C(Nc1cccc(Oc2ccc3nc(NC(=O)C4CC4)cn3n2)c1)c1ccccc1C(F)(F)F | 30
Cl.Cl.NCC(NCc1ccc(-c2ccnc3[nH]ccc23)s1)c1ccccc1 (stereo not shown) [GSK1321565] | 0
COc1ccc(CNC(=O)NC2CCN(c3ccnc(Nc4ccc(F)cc4)n3)CC2)cc1 [GSK1379788] | 0
CCn1c(-c2nonc2N)nc2c(C#CC(C)(C)O)nc(OC[C@H](N)c3ccccc3)cc21 [GSK943949] | 0
CN(c1ccc(NC(=O)Nc2cc(C(F)(F)F)ccc2F)cc1)c1ccnc(Nc2ccc(S(N)(=O)=O)cc2)n1 [GW809893] | 99
O=C(Nc1n[nH]c2nc(-c3ccc(O)cc3)ccc12)C1CC1 [SB-710363] | 0
O=C(Nc1cccc(-c2nn3ccccc3c2-c2ccnc(Nc3cccc(F)c3)n2)c1)c1c(F)ccc(F)c1Cl [GSK357952] | 76
Nc1ncnc2c1nc(-c1ccccc1)n2-c1ccccc1 [SKF-97293] | 0
Cc1cccc(Nc2nc(N[C@H]3CCNC3)ncc2C(N)=O)c1.Cl [GSK2197149] | 15
COc1cccc(C2=C(Nc3ccc(Cl)c(C(=O)O)c3)C(=O)NC2=O)c1 [SB-390769] | 32
COc1cc(Nc2nccc(-c3c(-c4cccc(NC(=O)c5c(F)cccc5F)c4)nn4ccccc34)n2)cc(OC)c1OC [GSK323521] | 11
CC(=O)Nc1nc2cnc(Nc3cc(NC(=O)c4cccc(C5(C#N)CC5)c4Cl)ccc3C)nc2s1 | 93.2
c1ccc(Oc2ccc(Nc3ccnc4cc(-c5ccc(CNCCN6CCOCC6)o5)ccc34)cc2)nc1 [GW567145] | 13
CNC(=O)c1ccccc1Nc1nc(Nc2ccc(N3CCOCC3)cc2)ncc1Cl.Cl [GSK1576028] | 86
Cl.Cl.NCC(NC(=O)c1cc(-c2ccccc2)c(-c2ccnc3[nH]ccc23)s1)c1ccccc1 (stereo not shown) [GSK1321561] | 72
Fc1ccc(-c2ncn(C3CCNCC3)c2-c2ccnc(Oc3ccc(-c4ccccc4)cc3)n2)cc1 [SB-245391] | 31
Cn1cc(-c2ccc3c(c2)CCN3C(=O)Cc2cccc(F)c2)c2c(N)ncnc21 [GSK2603358] | 0
COc1cc(Nc2nccc(N3CCC(NC(=O)c4cc5ccccc5s4)C3)n2)cc(OC)c1OC (stereo not shown) [GSK1379760] | 9
CC(=O)N1CCN(c2ccc(Nc3nccc(-c4sc(C(C)C)nc4-c4cccc(NS(=O)(=O)c5cccc(Cl)c5)c4)n3)cn2)CC1 [GSK1660437] | 70
COc1cc(Nc2ncc3c(C)nc(-c4cc5ccccc5[nH]4)n3n2)cc(OC)c1OC [GW869516] | 39
CN1CCN(Cc2cccc(-c3ccc4c(Nc5ccc(Oc6ccccc6)cc5)ccnc4c3)c2)CC1 [GW578342] | 19
Nc1ncc(-c2ccc3nccc(-c4ccncc4)c3c2)cc1S(=O)(=O)N1CCOCC1 [GSK1627798] | 8
CN(C)S(=O)(=O)c1cc(-c2ccc3nccc(-c4cccc(S(N)(=O)=O)c4)c3c2)cnc1N [GSK1669921] | 7
CCn1c(-c2nonc2N)nc2c(C#CC(C)(C)O)ncc(OCCCCN)c21.O=C(O)C(F)(F)F.O=C(O)C(F)(F)F [GSK507274] | 26
Cc1ccc(C)c(NC(=O)NC2CCN(c3ccnc(Nc4ccc(F)cc4)n3)C2)c1 (stereo not shown) [GSK1379720] | 14
